Measured values taken from PubChem BioAssay (NCI).
About 83,000 compounds went through this panel and 20% of them were active in at least one assay; those are over-represented in the sample as a whole.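 Percent growth is the endpoint: 0 to 100 indicates growth inhibition (40 means 60% inhibition), 0 means no net growth, and negative values indicate cell death.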 The source made the active and inactive calls. The calls were made as follows: active = growth percent below 10; inactive = the rest.

The compounds below were run on ACHN renal (assay: NCI-60 one-dose screen, 48 h (100 = growth as untreated, 0 = no growth, -100 = all killed)). Conditions: 10 µM unless noted.

Row | SMILES | growth
1 | COc1cc2c(cc1OC)C(C)N(S(N)(=O)=O)CC2 (stereo not drawn) | 102% (inactive)
2 | CCCC/C(CC)=N\NS(=O)(=O)c1ccc([N+](=O)[O-])cc1 | 104% (inactive)
3 | O=[N+]([O-])c1ccc(O)cc1Br | 99.2% (inactive)

What follows are compounds tested on CAKI-1 renal in the same assay as above. Conditions: 10 µM unless noted.

Row | SMILES | growth
4 | COc1ccc(C(O)c2cc3c(N)c(C(=O)Nc4cccc(Br)c4)sc3nc2C)cc1 (stereo not drawn) | 13.5% (inactive)
5 | CC/C(=C(/c1ccc(Cl)cc1)c1ccc(OCCN2CCCCC2)cc1)c1ccc(OC)cc1 | 72.3% (inactive)
6 | CCOC(=O)c1c2c(n3cccc(F)c13)C(=O)c1ncccc1C2=O | 14.4% (inactive)
7 | CC(=O)O[C@@H]1C[C@]2(C(C)C)O[C@@]1(C)[C@@H]1CCC(C)=C1[C@@H]2OC(=O)/C=C/c1ccccc1 | 71.3% (inactive)
8 | O=C(O)c1ccc(-n2cc(/C=N/Nc3ccccc3)c(-c3ccc(F)cc3F)n2)cc1 | 28.5% (inactive)
9 | O=C(NCc1ccc(Cl)cc1Cl)C1CCC(=O)N1c1cccs1 (stereo not drawn) | 81.6% (inactive)
10 | CCSc1oc(-c2ccccc2)nc1[P+](c1ccccc1)(c1ccccc1)c1ccccc1 | 1.2% (active)
11 | O=C1C(=O)N(Cc2ccc(-c3ccccc3)cc2)c2ccc(OC(F)(F)F)cc21 | 31.7% (inactive)
12 | Cc1nc2sc(C(=O)Nc3ccc(Br)cc3)c(N)c2cc1C(O)c1ccccc1 (stereo not drawn) | 65% (inactive)
13 | O=C(Cn1cc(CSc2nc3ccccc3o2)nn1)Nc1ccc(F)cc1F | 105% (inactive)
14 | COC(=O)c1nc(-c2ccc(C)cc2)oc1S(=O)(=O)c1cccc(OC)c1 | 69.5% (inactive)
15 | COc1ccc(C/C(C)=C(/c2ccc(OCCN(C)C)cc2)c2ccc(OC(=O)NCc3ccccc3)cc2)cc1 | 67.1% (inactive)
16 | COc1ccc(/C=C(\C#N)n2nnc3cc(F)c(F)cc32)cc1 | 54.4% (inactive)
17 | COC(=O)c1c2c(c(C)[n+]([O-])c1C)C(=O)C(NCc1cccc(OC)c1)=CC2=O | 55.7% (inactive)
18 | COc1ccc(-c2nc3cc(C(=O)NCc4ccccc4)ccc3n2C2CCCCC2)cc1 | 70.5% (inactive)
19 | CCN(CC)CCn1c2ccc(OC)cc2c2sc3cc(OC)ccc3c(=O)c21 | 48.3% (inactive)
20 | COc1ccc(C(=O)N2c3ccccc3Sc3ccccc32)c(OC)c1 | 36.8% (inactive)
21 | CCN1CCN(C(=O)[C@]23CCC(C)(C)C[C@@H]2C2=CC[C@@H]4[C@@]5(C)CCC(=O)C(C)(C)[C@@H]5CC[C@@]4(C)[C@]2(C)CC3)CC1 | 60% (inactive)
22 | Clc1ccc2c(NC3CCC(N4CCOCC4)CC3)ccnc2c1 (stereo not drawn) | 75.1% (inactive)
23 | CCCOC(=O)Nc1nc2ccc(SCC(C)C)cc2s1 | 49.1% (inactive)

Row | SMILES | growth
24 | COc1ccc(Nc2ncc(Br)c(NCCCNC(=O)c3cccs3)n2)cc1 | 16.2% (inactive)
25 | N#Cc1c(-c2ccccc2)cc(-c2ccc(Nc3nc(Nc4ccc(Cl)cc4)nc(Nc4ccc(Cl)cc4)n3)cc2)nc1N | 20.1% (inactive)
26 | COC(=O)c1c(C)c2n(c1C)C(=O)C(c1ccccc1)=C2 | 33.1% (inactive)
27 | COc1ccc(Nc2ncc(Br)c(NCCCNC(=O)C3CCCC3)n2)cc1 | 9.48% (active)
28 | C=CCn1c(C)nc2ccc(Nc3nc(Nc4ccc5nc(C)n(CC=C)c5c4)c4ccccc4n3)cc21 | -24.1% (active)
29 | O=C(O)c1cn(C2CC2)c2cc(N3CCN(Cc4ccc5ccccc5c4O)CC3)c(F)cc2c1=O | 15.2% (inactive)
30 | N#C/C(=C\c1c(-c2ccccc2)[nH]c2ccccc12)C(N)=O | 63.2% (inactive)
31 | COc1ccc(C2CC(c3ccc(Nc4nc(Nc5ccccc5)nc(Nc5ccccc5)n4)cc3)=NN2C(C)=O)cc1 (stereo not drawn) | 105% (inactive)
32 | COc1cc2c(c(OC)c1OC)CCC(c1cccc(C(=O)Nc3cccc(Cl)c3)c1)O2 (stereo not drawn) | 84.8% (inactive)
33 | COc1cc(OCc2cccc(Br)c2C)cc(OC)c1C=O | 24.2% (inactive)
34 | COC1=CC(c2ccc[nH]2)=N/C1=C\c1[nH]c(C)c(C(=O)OC(C)C)c1C | -32.4% (active)
35 | CCCc1c(OC(=O)c2ccccc2)nc2[nH]c(=O)sc2c1C | 95.6% (inactive)
36 | CN(C)c1ccc(-c2c(C#N)c(N)nn2C(=O)c2ccc(NC(=O)c3ccccn3)cc2)cc1 | 77.3% (inactive)
37 | CC1CCN(CCOc2ccc(CNc3ccc4nc(CCC5CCCCC5)[nH]c4c3)cc2)CC1 | -4.81% (active)
38 | COc1cc2c(cc1OCCCN1CCN(CCCOc3cc4c(cc3OC)C(=O)N3CCC[C@H]3C=N4)CC1)C=CC(C)(C)O2 | -71% (active)
39 | Oc1c(I)cc(I)cc1CNCCN(Cc1ccccn1)Cc1ccccn1 | -92.2% (active)
40 | O=CN1N=C(c2cccc(Nc3ccnc4cc(Cl)ccc34)c2)CC1c1ccccc1 (stereo not drawn) | 11.8% (inactive)
41 | COc1cc2c(cc1OC)C(C)N(S(N)(=O)=O)CC2 (stereo not drawn) | 101% (inactive)
42 | CCCC/C(CC)=N\NS(=O)(=O)c1ccc([N+](=O)[O-])cc1 | 96.9% (inactive)
43 | O=[N+]([O-])c1ccc(O)cc1Br | 94.5% (inactive)
